Potency and affinity values are given separately.
system: Klebsiella pneumoniae; conditions: Concentration 32 ug.mL-1;; ASSAY_TEST Inhibition of Bacterial Growth; detection method Absorption (OD600); MEDIA CAMHB; plate type 384well; NBS; CORNING #3640; time 18 hr

| SMILES | Inhibition [%] |
| --- | --- |
| Cc1cccc(C)c1NC(=O)Cn1nc2c(N3CCSCC3)nc3ccccc3n2c1=O | 7.3 |
| O=S(=O)(c1ccc2nncn2c1)N(Cc1cccc(Cl)c1)c1ccccc1 | 4.69 |
| COC(=O)c1sccc1NC(=O)Cn1nc2c(Oc3ccccc3)nc3ccccc3n2c1=O | 10.72 |
| Cc1nnc2c(S(=O)(=O)N(Cc3ccccc3Cl)c3ccc(F)c(F)c3)cccn12 | 13.53 |
| Cc1nnc2ccc(S(=O)(=O)N(Cc3ccccc3Cl)c3cccc(F)c3)cn12 | 7.69 |
| CCC(Sc1nnc2c(=O)n(-c3cccc(OC)c3)ccn12)C(=O)Nc1ccccc1C (stereo not drawn) | 4.33 |
| COc1ccc(NC(=O)Cn2nc3c4c5c(sc4ncn3c2=O)CCCC5)cc1 | 6.74 |
| O=C(Cn1nc2c3c4c(sc3ncn2c1=O)CCCC4)NCc1ccccc1Cl | 0.41 |
| CCc1ccc(N(Cc2cccc(F)c2)S(=O)(=O)c2cccn3c(CC)nnc23)cc1 | 9.15 |
| Cc1ccc(-c2ccc3nnc(CCC(=O)NCc4ccc(C(C)C)cc4)n3n2)cc1C | 10.51 |
| CCN(CCCNC(=O)CCc1nnc2ccc(-c3ccc(C)c(C)c3)nn12)c1ccccc1 | 13.51 |
| CCOc1ccc(-n2ccn3c(SCC(=O)Nc4cccc(CC)c4)nnc3c2=O)cc1 | -1.92 |
| O=C(Cn1nc2c(N3CCOCC3)nccn2c1=O)NCc1ccc(F)cc1 | 12.27 |
| Cc1ccc2c(c1)N(C(=O)Cn1nc3ccc(S(=O)(=O)C(C)(C)C)nn3c1=O)CCO2 | 13.78 |
| CC(C)(C)NC(=O)Cn1nc2n(Cc3ccco3)c(=O)c3sccc3n2c1=O | 9.07 |
| Cc1ccc(-c2ccc3nn(Cc4cccc(Br)c4)c(=O)n3n2)cc1 | 7.86 |
| Cc1ccc(C)c(CN(c2ccc(F)c(F)c2)S(=O)(=O)c2cccn3cnnc23)c1 | -0.76 |
| COc1ccc(-c2cc3c4nnc(CCC(=O)NCc5ccc6c(c5)OCO6)n4ccn3n2)cc1 | 9.82 |
| COc1ccc(-c2cc3c4nn(CC(=O)Nc5c(C)cc(C)cc5C)c(=O)n4ccn3n2)cc1 | 6.07 |
| COc1cccc(Oc2nccn3c(=O)n(CC(=O)Nc4ccc(C)cc4Cl)nc23)c1 | 11.4 |

| SMILES | Inhibition [%] |
| --- | --- |
| Cc1cc(C)cc(N(Cc2ccc(F)cc2)S(=O)(=O)c2cccn3c(C)nnc23)c1 | -0.28 |
| CC(C)Cn1c(=O)c2sccc2n2c(=O)n(CC(N)=O)nc12 | -1.97 |
| O=c1c2nnc(SCc3ccc(Cl)cc3)n2ccn1-c1ccc(F)c(F)c1 | 10.1 |
| CCCCOc1ccc(-c2cc3c4nnc(SCC(=O)N(C)c5ccc(F)cc5)n4ccn3n2)cc1 | 3.98 |
| CCc1ccc(N(Cc2ccc(F)cc2)S(=O)(=O)c2cccn3c(C)nnc23)cc1 | -1.65 |
| COc1ccc(NC(=O)Cn2nc3c(Oc4ccccc4)nccn3c2=O)cc1OC | 4.37 |
| COc1ccc(N(Cc2cccc(Cl)c2)S(=O)(=O)c2ccc3nncn3c2)cc1 | 12.52 |
| COc1ccc(NC(=O)Cn2nc3ccc(SC(C)(C)C)nn3c2=O)cc1Cl | 12.99 |
| COc1ccc(-c2cc3c4nnc(SCC(=O)NCc5ccc(C)cc5)n4ccn3n2)cc1 | 7.85 |
| Cc1ccc(Sc2nccn3c(=O)n(CC(=O)Nc4ccccc4Br)nc23)c(C)c1 | 1.33 |
| CC(C)(C)Sc1ccc2nn(CC(=O)NCc3ccc(Cl)cc3)c(=O)n2n1 | 10.39 |
| COc1cccc(-n2ccn3c(SCc4ccccc4C)nnc3c2=O)c1 | 8.9 |
| Cc1ccc(NC(=O)Cn2nc3c(N4CCOCC4)nccn3c2=O)cc1Cl | 6.31 |
| O=C(Cn1nc2c3c4c(sc3ncn2c1=O)CCCC4)NCc1ccc(F)cc1 | 9.92 |
| CCOc1ccc(-n2ccn3c(SCC#N)nnc3c2=O)cc1 | 5.38 |
| Cc1cccc(Oc2nccn3c(=O)n(CC(=O)Nc4ccccc4C(F)(F)F)nc23)c1C | 10.49 |
| Cc1ccc(NC(=O)Cn2nc3ccc(SC4CCCCC4)nn3c2=O)c(Cl)c1 | 12.19 |
| COc1ccc(NC(=O)Cn2nc3ccc(SCc4ccc(Cl)cc4)nn3c2=O)cc1Cl | -2.5 |
| CC(C)c1nnc2c(SCC(=O)Nc3ccc(Br)cc3)nc3ccccc3n12 | 6.82 |

system: Candida albicans; conditions: Concentration 32 ug.mL-1; ASSAY_TEST Inhibition of Fungal Growth; detection method Absorption (OD530)

| SMILES | Inhibition [%] |
| --- | --- |
| Cc1cccc(C)c1NC(=O)Cn1nc2c(N3CCSCC3)nc3ccccc3n2c1=O | 2.93 |
| O=S(=O)(c1ccc2nncn2c1)N(Cc1cccc(Cl)c1)c1ccccc1 | -1.59 |
| COC(=O)c1sccc1NC(=O)Cn1nc2c(Oc3ccccc3)nc3ccccc3n2c1=O | 1.3 |
| Cc1nnc2c(S(=O)(=O)N(Cc3ccccc3Cl)c3ccc(F)c(F)c3)cccn12 | 0.59 |
| Cc1nnc2ccc(S(=O)(=O)N(Cc3ccccc3Cl)c3cccc(F)c3)cn12 | 4.75 |
| CCC(Sc1nnc2c(=O)n(-c3cccc(OC)c3)ccn12)C(=O)Nc1ccccc1C (stereo not drawn) | 0.82 |
| COc1ccc(NC(=O)Cn2nc3c4c5c(sc4ncn3c2=O)CCCC5)cc1 | 5.37 |
| O=C(Cn1nc2c3c4c(sc3ncn2c1=O)CCCC4)NCc1ccccc1Cl | 2.22 |
| CCc1ccc(N(Cc2cccc(F)c2)S(=O)(=O)c2cccn3c(CC)nnc23)cc1 | 4.6 |
| Cc1ccc(-c2ccc3nnc(CCC(=O)NCc4ccc(C(C)C)cc4)n3n2)cc1C | 5.56 |
| CCN(CCCNC(=O)CCc1nnc2ccc(-c3ccc(C)c(C)c3)nn12)c1ccccc1 | 13.02 |
| CCOc1ccc(-n2ccn3c(SCC(=O)Nc4cccc(CC)c4)nnc3c2=O)cc1 | 12.86 |
| O=C(Cn1nc2c(N3CCOCC3)nccn2c1=O)NCc1ccc(F)cc1 | 2.87 |
| Cc1ccc2c(c1)N(C(=O)Cn1nc3ccc(S(=O)(=O)C(C)(C)C)nn3c1=O)CCO2 | 0.51 |
| CC(C)(C)NC(=O)Cn1nc2n(Cc3ccco3)c(=O)c3sccc3n2c1=O | 1.61 |
| Cc1ccc(-c2ccc3nn(Cc4cccc(Br)c4)c(=O)n3n2)cc1 | -0.24 |
| Cc1ccc(C)c(CN(c2ccc(F)c(F)c2)S(=O)(=O)c2cccn3cnnc23)c1 | 1.83 |
| COc1ccc(-c2cc3c4nnc(CCC(=O)NCc5ccc6c(c5)OCO6)n4ccn3n2)cc1 | 3.53 |
| COc1ccc(-c2cc3c4nn(CC(=O)Nc5c(C)cc(C)cc5C)c(=O)n4ccn3n2)cc1 | -1.73 |
| COc1cccc(Oc2nccn3c(=O)n(CC(=O)Nc4ccc(C)cc4Cl)nc23)c1 | 4.48 |

| SMILES | Inhibition [%] |
| --- | --- |
| Cc1cc(C)cc(N(Cc2ccc(F)cc2)S(=O)(=O)c2cccn3c(C)nnc23)c1 | 0.42 |
| CC(C)Cn1c(=O)c2sccc2n2c(=O)n(CC(N)=O)nc12 | -1.59 |
| O=c1c2nnc(SCc3ccc(Cl)cc3)n2ccn1-c1ccc(F)c(F)c1 | 4.2 |
| CCCCOc1ccc(-c2cc3c4nnc(SCC(=O)N(C)c5ccc(F)cc5)n4ccn3n2)cc1 | 15.18 |
| CCc1ccc(N(Cc2ccc(F)cc2)S(=O)(=O)c2cccn3c(C)nnc23)cc1 | 6.88 |
| COc1ccc(NC(=O)Cn2nc3c(Oc4ccccc4)nccn3c2=O)cc1OC | 1.92 |
| COc1ccc(N(Cc2cccc(Cl)c2)S(=O)(=O)c2ccc3nncn3c2)cc1 | 3.54 |
| COc1ccc(NC(=O)Cn2nc3ccc(SC(C)(C)C)nn3c2=O)cc1Cl | 3.69 |
| COc1ccc(-c2cc3c4nnc(SCC(=O)NCc5ccc(C)cc5)n4ccn3n2)cc1 | 1.56 |
| Cc1ccc(Sc2nccn3c(=O)n(CC(=O)Nc4ccccc4Br)nc23)c(C)c1 | 1.01 |
| CC(C)(C)Sc1ccc2nn(CC(=O)NCc3ccc(Cl)cc3)c(=O)n2n1 | 0.88 |
| COc1cccc(-n2ccn3c(SCc4ccccc4C)nnc3c2=O)c1 | 2.6 |
| Cc1ccc(NC(=O)Cn2nc3c(N4CCOCC4)nccn3c2=O)cc1Cl | 3.12 |
| O=C(Cn1nc2c3c4c(sc3ncn2c1=O)CCCC4)NCc1ccc(F)cc1 | 15.82 |
| CCOc1ccc(-n2ccn3c(SCC#N)nnc3c2=O)cc1 | 1.02 |
| Cc1cccc(Oc2nccn3c(=O)n(CC(=O)Nc4ccccc4C(F)(F)F)nc23)c1C | -0.97 |
| Cc1ccc(NC(=O)Cn2nc3ccc(SC4CCCCC4)nn3c2=O)c(Cl)c1 | 5.14 |
| COc1ccc(NC(=O)Cn2nc3ccc(SCc4ccc(Cl)cc4)nn3c2=O)cc1Cl | 38.9 |
| CC(C)c1nnc2c(SCC(=O)Nc3ccc(Br)cc3)nc3ccccc3n12 | 0.48 |
